Screening results as filed in PubChem.
Most compounds without a hit are left out; they make up all but 3% or so of the library.
ATG4B inh: ATG4B (human) cysteine protease inhibition. Q9Y4P1. AID 504462. hit rate 0.51% among 340,000. ATG4B cleavage of LC3-PLA2, NBD-HPC fluorescence, 1 h. inhibition, % at 8.33 µM; in the data active = inhibition above about 40%
PAFAH2 inh: inhibitors of human PAFAH2; Q99487; recombinant PAFAH2, FP-rhodamine activity probe, fluorescence polarization; inhibition, % at 3.39 µM; hit rate 0.99% among 340,000;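 active = inhibition above the mean over all tested compounds plus 3 SD, cut at about 30% in these data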;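 also: inhibitors block probe labeling of enzyme so polarization drops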
PAFAH1B3 FP inh: blocks human PAF acetylhydrolase 1B catalytic subunit 3 | AID 492972 | inhibition, % at 3.39 µM | recombinant PAFAH1B3, FP-rhodamine probe, fluorescence polarization | hit rate 0.28% among 340,000;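 active = inhibition above the screen-wide average of all tested compounds plus 3 SD, cut at about 25% in these data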
Target sequence (Q15102 whole entry, looked up): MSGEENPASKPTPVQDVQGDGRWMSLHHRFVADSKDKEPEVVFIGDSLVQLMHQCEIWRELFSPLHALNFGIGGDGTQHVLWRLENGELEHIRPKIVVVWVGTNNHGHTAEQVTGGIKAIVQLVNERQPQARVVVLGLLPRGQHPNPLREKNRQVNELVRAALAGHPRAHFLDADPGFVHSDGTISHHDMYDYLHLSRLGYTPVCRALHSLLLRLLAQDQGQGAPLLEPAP
DAGLB inh: diacylglycerol lipase beta (human) inhibition | inhibition, % at 5.17 µM | hit rate 0.059% among 340,000 | Q8NCG7 | HEK293T DAGLB membrane lysate, EnzChek fluorogenic substrate; in the data active = inhibition above about 34%
PAFAH1B2 FP inh: PAFAH1B2 (human) inhibition | P68402 | recombinant PAFAH1B2, FP-rhodamine activity probe, fluorescence polarization | inhibition, % at 3.39 µM | hit rate 1.2% among 340,000 | AID 492953;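 active = inhibition above the mean of all tested compounds plus 3 SD, cut at about 24% in these data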
Target sequence (P68402 whole entry, looked up): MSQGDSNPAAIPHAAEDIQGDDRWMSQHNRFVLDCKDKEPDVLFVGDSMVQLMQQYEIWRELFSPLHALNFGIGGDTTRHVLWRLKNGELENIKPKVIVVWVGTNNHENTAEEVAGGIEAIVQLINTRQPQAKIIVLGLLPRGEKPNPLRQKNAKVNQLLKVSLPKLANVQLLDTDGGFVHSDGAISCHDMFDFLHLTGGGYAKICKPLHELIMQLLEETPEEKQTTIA
pPAFAH FP inh: inhibitors of human plasma PAF acetylhydrolase (pPAFAH); Q13093; recombinant pPAFAH, FP-rhodamine probe fluorescence polarization; inhibition, % at 3.39 µM; hit rate 1.5% among 330,000; AID 463082;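 active = inhibition above the mean inhibition across the screen plus 3 SD, cut at about 25% in these data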;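 also: inhibitors block binding of the rhodamine activity-based probe so polarization drops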
ATG4B conf: ATG4B (human) inhibition, single-dose confirmed; ATG4B protease fluorescent substrate cleavage assay; hit rate 92% among 320; AID 504757; shares compounds with ATG4B inh; inhibition, % at 8.33 µM; in the data active = inhibition above about 39%
PLA2 counter: inhibits human PLA2, flagging false ATG4B inhibitors. shares compounds with ATG4B inh. purified PLA2, NBD-C6-HPC fluorescence, 45 min. inhibition, % at 8.33 µM. hit rate 66% among 1,600. AID 588402; in the data active = inhibition above about 50%
Target sequence (P04054 whole entry, looked up): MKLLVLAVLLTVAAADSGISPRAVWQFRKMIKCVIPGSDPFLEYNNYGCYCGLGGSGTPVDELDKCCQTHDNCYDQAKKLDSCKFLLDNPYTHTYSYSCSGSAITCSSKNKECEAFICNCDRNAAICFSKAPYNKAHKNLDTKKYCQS
Large screens that a line does not name were inactive (follow-up assays come after a bar, where shown).

COC(=O)c1ccc(COC(=O)CNS(=O)(=O)c2ccccc2)cc1	none
COc1ccc(NC(=O)NC[C@@H]2CC[C@@H](Cc3ccc(-c4ccccc4)cc3)O2)cc1	ATG4B inh 40 | PLA2 counter 74
Cc1ccccc1CNC(=O)c1ccc(CSCc2ccccc2)cc1	ATG4B inh 48.9 | PLA2 counter 67.7
Cc1ccccc1-c1nsc(SCC(=O)NCc2ccc3c(c2)OCO3)n1	ATG4B inh 41 | PLA2 counter inactive
CC(=O)c1ccccc1NC(=O)COc1ccc(N(C)S(=O)(=O)c2ccc(C)c(C)c2)cc1	ATG4B inh 84.9 | PLA2 counter inactive
O=C(NC(=S)Nc1ccccc1[N+](=O)[O-])c1ccco1	none
Fc1ccc(CNC(=S)NCc2ccccc2)cc1	ATG4B inh 42.6 | ATG4B conf 71.5 | PLA2 counter inactive
O=C(O)CC/C(=C\c1ccccc1[N+](=O)[O-])c1nc2ccccc2s1	ATG4B inh 53 | PLA2 counter 51
O=C1NC(=S)S/C1=C\c1cc(Cl)cc(Cl)c1O	ATG4B inh 62.1 (no result: pPAFAH FP inh) | ATG4B conf 39.8 | PLA2 counter inactive
CCCCn1c(N)c(N(CCOC)C(=O)COC(=O)COc2cc(C)c(Cl)cc2C(C)C)c(=O)[nH]c1=O	ATG4B inh 51.2 | PLA2 counter 57.9
O=C(COC(=O)c1ccccc1C(=O)c1ccc(Cl)cc1)NCC1CCCO1 (stereo not drawn)	none
CCOC(=O)c1cccc(NC(=O)c2ccc(-n3cnnn3)cc2)c1	none
Clc1cccc(-c2nnc(SC/C=C/c3ccccc3)n2Cc2ccco2)c1	ATG4B inh 54.8 | PLA2 counter 56.2
O=S(=O)(NCC(O)c1ccccc1)c1cc(Cl)sc1Cl (stereo not drawn)	none
O=C(Nc1ccc(Cl)cc1)[C@@H]1[C@@H]2C(=O)N(c3cccc(F)c3)C(=O)[C@@H]2[C@H]2C=CC=NN21	none
COC(=O)c1cccc(NC(=S)Nc2cccc(Cl)c2Cl)c1	ATG4B inh 44.1 | PLA2 counter inactive
CC(C)(O)c1ccccc1CC[C@@H](SCC1(CC(=O)O)CC1)c1cccc(/C=C/c2ccc3ccc(Cl)cc3n2)c1	ATG4B inh 92 | PLA2 counter 92
Cc1ccc(-n2nnnc2SCC(=O)N2CCc3ccccc3C2)c(C)c1	ATG4B inh 44 | PLA2 counter inactive
Cc1ccc2c(c1)nnn2C1CCN(S(=O)(=O)c2ccc(C(=O)N3CC(C)CC(C)C3)cc2)CC1 (stereo not drawn)	ATG4B inh 59.1 | PLA2 counter 72.8
CC(=O)Nc1ccc(S(=O)(=O)NNc2cccc(C)c2)cc1	none
Cc1cc(=O)oc2c3c(cc(OCC(=O)NCC(=O)O)c12)OC(C)(C)CC3	none
O=C(c1ccc(Cn2c(=S)[nH]c3ccc(N4CCOCC4)cc3c2=O)cc1)N1CCN(c2ccc(F)cc2)CC1	none
Cc1ccccc1CSc1nnc(NC(=O)C2COc3ccccc3O2)s1 (stereo not drawn)	ATG4B inh 49 | PLA2 counter 61
FC(F)(F)c1cccc(NC(=S)NNC(=S)NCc2ccccc2)c1	ATG4B inh 41.8, pPAFAH FP inh 47.7 | PLA2 counter inactive
Cc1c(C(=O)Nc2ccccc2[N+](=O)[O-])csc1-c1ccccc1	ATG4B inh 59 | PLA2 counter inactive
Cc1ccc(-c2nnc(Nc3ccc(CC(N)=O)cc3)c3ccccc23)cc1S(=O)(=O)NCC1CCCO1 (stereo not drawn)	ATG4B inh 90 | PLA2 counter 89
Cc1ccc(OCc2nnc(SCC(=O)c3cccs3)n2-c2ccccc2)cc1C	ATG4B inh 61.9 | PLA2 counter 78.4
O=C(COC(=O)CC1CCCC1)Nc1cc2c(cc1Cl)C(=O)c1ccccc1C2=O	none
Cc1cccc(COc2ncnc3nc[nH]c23)c1	none
Cc1cc(C(=O)N/N=C/c2ccc(-c3ccc(C)c(Cl)c3)o2)n[nH]1	none (no result: PAFAH2 inh, PAFAH1B3 FP inh, DAGLB inh, PAFAH1B2 FP inh)
O=C(COC(=O)c1ccccc1)NCc1ccco1	none
COC(=O)C1(NC(=O)NC2CCCCC2)CCCCC1	none
CC1(C)Cc2ccccc2-c2nnc(SCC(=O)Nc3nc4ccccc4s3)n21	ATG4B inh 42 | PLA2 counter 51
CC(=O)c1ccc(NCC(=O)N2CCN(S(=O)(=O)c3ccccc3)CC2)cc1	none
CC1(c2ccc(Cl)c(Cl)c2)NC(=S)N2C1NC(=S)N2c1ccccc1 (stereo not drawn)	none
CC(C)c1ccc(C2NC(=O)c3ccccc3O2)cc1 (stereo not drawn)	ATG4B inh 40.5 | PLA2 counter inactive
O=C(Nc1ccccc1N1CCN(c2ccccc2)CC1)c1ccccc1	ATG4B inh 44.2 | ATG4B conf 62.4 | PLA2 counter inactive
O=C(O)c1cc(NN=Nc2cccc(S(=O)(=O)O)c2)cc([N+](=O)[O-])c1	none
O=C(Nc1cccc(OC(=O)c2ccc(Br)o2)c1)c1ccccc1	none
O=C(COC(=O)c1ccccc1Nc1ccccc1)NCc1ccccc1Cl	ATG4B inh 48.7 | PLA2 counter inactive
CC/C=C\C/C=C\C/C=C\CCCCCCCC(=O)O	ATG4B inh 46.0 | ATG4B conf 63.5 | PLA2 counter inactive
Cc1cc(Cl)ccc1Oc1ccc(C(N)=O)cc1[N+](=O)[O-]	ATG4B inh 53 | PLA2 counter inactive
Cc1ccc(OCc2cc(C(=O)N3CCc4sccc4C3)no2)cc1C	ATG4B inh 57 (no result: pPAFAH FP inh) | PLA2 counter 79
CCOC(=O)c1c(Nc2ccc(Cl)cc2)sc(/C=C2\C=Nc3ccccc32)c1O	none
COc1cccc(NC(=O)COC(=O)CCn2c(C)csc2=O)c1	none
O=c1cc(-c2ccccc2)nc(SCc2ccccc2)[nH]1	none
Cc1ccc(OCCOC(=O)CN2C(=O)NC3(CCCC3)C2=O)cc1	none
O=C(CCCNC(=O)c1ccc(Cl)cc1)OCc1cccc(Br)c1	none
O=C(NCc1ccccc1Cl)c1cccc(NC(=O)c2ccccc2)c1	ATG4B inh 48.0 | PLA2 counter 52.8
CCOC(=O)c1sc(NC(=O)CCCn2nc([N+](=O)[O-])c(Cl)c2C)c(C(=O)OCC)c1C	ATG4B inh 57 | PLA2 counter 52
COc1cccc(CC(NC(C)=O)C(=O)NC2CCN(S(=O)(=O)c3ccc(NC(C)=O)cc3)CC2)c1OC (stereo not drawn)	none
Cc1nn(Cc2c(F)c(F)c(F)c(F)c2F)c(C)c1NC(=O)c1ccc(COc2ccccc2Cl)cc1	none (no result: pPAFAH FP inh)
Cc1nn(Cc2c(F)c(F)c(F)c(F)c2F)c(C)c1NC(=O)c1ccc(COc2ccccc2Cl)o1	ATG4B inh 67.5 | PLA2 counter 79.0
